We go through 20 molecules from PubChem BioAssay (NCI).

About 79,000 compounds went through this panel and 15% of them were active in at least one assay; those are over-represented in the sample as a whole. Unmarked numbers belong to inactive results. Calls of active or inactive are those of the source. Rule as the data show it: active = growth inhibition above about 70%; inactive = the rest.

Assay [1] in a line: NCI Yeast Anticancer Drug Screen. Data for the rad50 strain (AID 155).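 Also: 0% = growth of vehicle-only cultures of the same strain.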 To be noted: S. cerevisiae rad50 strain growth inhibition; at 50.0 µM; active compounds read high. The method, boiled down:
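Yeast carrying a defined DNA repair defect were exposed to test compounds, and growth was compared with vehicle-treated controls to give percent inhibition.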

Assay [2] is described as follows: NCI Yeast Anticancer Drug Screen. Data for the mec2-1 strain (AID 157). To be noted: S. cerevisiae mec2-1 strain, at 50.0 µM, active compounds read high. The method, boiled down: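 Strain: mec2-1 (DNA repair/cell cycle alteration). Compound exposure, then growth measured; inhibition expressed relative to vehicle.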
Assay [3] in a line: NCI Yeast Anticancer Drug Screen. Data for the sgs1 mgt1 strain (AID 161).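 Also: 0% = growth of cultures given vehicle only.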 To be noted: S. cerevisiae sgs1 mgt1 strain, at 50.0 µM, active compounds read high. The method, boiled down:
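Test agents were incubated with a DNA-repair-mutant yeast strain. Growth was then read and compared against vehicle-treated controls.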

Assay [4] can be described thus: NCI Yeast Anticancer Drug Screen. Data for the cln2 rad14 strain (AID 165).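 Also: 0% = growth equal to vehicle treated cultures.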 The following applies: S. cerevisiae cln2 rad14 strain, at 50.0 µM, active compounds read high. The method, boiled down: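 Compounds are applied to the cln2 rad14 yeast strain, and growth is then compared with that of vehicle-treated cultures to give inhibition.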
Assay [5] can be described thus: NCI Yeast Anticancer Drug Screen. Data for the bub3 strain (AID 167). The following applies: S. cerevisiae bub3 mutant strain, at 50.0 µM, active compounds read high. An outline of the steps: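 Compounds were applied to a genetically altered yeast strain carrying a cell-cycle control defect. Growth inhibition was scored against vehicle-treated controls.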
Assay [6] is described as follows: NCI Yeast Anticancer Drug Screen. Data for the mlh1 rad18 strain (AID 175). The following applies: S. cerevisiae mlh1 rad18 strain growth inhibition; at 50.0 µM; active compounds read high. An outline of the steps: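 Read-out is yeast growth inhibition, calculated against vehicle-only controls. The compound was applied to a strain engineered with DNA damage repair alterations.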

On to `COC1OC2COC(c3ccccc3)OC2C(N=[N+]=[N-])C1O` (stereo not given), for which the growth inhibition in assay [1] is -0.1%; in assay [2], 4%; in assay [3] it was -4.9%; in assay [4] it was -31.2%; in assay [5], -7.45%; in assay [6], 2.2%.
Regarding `CC(=O)Nc1ncc2ccccc2c1-c1ccc(NC(=O)CCCl)cc1`, the growth inhibition in assay [1] was -0.65%; in assay [2], 19.4%; in assay [3] it was 19.8%; in assay [4], -1.3%; in assay [5] it was 3.6%; in assay [6], 12.8%.
As for `C=CC(C)(C)c1c2c(c(O)c3c(=O)c4ccc(O)c(O)c4oc13)C=CC(C)(C)O2`, the growth inhibition in assay [1] is -12.2%; in assay [2], -12%; in assay [3] it was 3.35%; in assay [4] it was -5.2%; in assay [5], -7.7%; in assay [6], -4.05%.
Take `CN(C)c1nc(Cl)c2c(-c3ccccc3)c(-c3ccccc3)oc2n1`: the growth inhibition in assay [1] is -0.6%; in assay [2], 3%; in assay [3], 10.5%; in assay [4], 16.1%; in assay [5], 24.6%; in assay [6], -25.1%.
For `Cn1c(=O)c2c(nc3sc4c(n32)C(=O)c2c(O)ccc(O)c2C4=O)n(C)c1=O`, the growth inhibition in assay [1] was 21.6%; in assay [2] it was 30.2%; in assay [3], 51.5%; in assay [4], 55.2%; in assay [5], 41%; in assay [6], -7.2%.
Regarding `O=c1[nH]c2c([N+](=O)[O-])cc(Cl)cc2nc1/C=C(\O)c1ccncc1`, the growth inhibition in assay [1] is 42.5%; in assay [2] it was 8.75%; in assay [3], 42.6%; in assay [4], 9.45%; in assay [5] it was 18.3%; in assay [6] it was 51.4%.
For the molecule `C=C1C(=O)OC2C1CCC(C)=C1C(=O)C=C(C)C12` (stereo not given), the growth inhibition in assay [1] was -24.3%; in assay [2], -12.5%; in assay [3], -6.6%; in assay [4], 13.2%; in assay [5], -13.9%; in assay [6] it was -16.2%.
Take `CC(CN1c2ccccc2Sc2ccccc21)N(C)CCO` (stereo not given): the growth inhibition in assay [1] was 3%; in assay [2] it was -24.7%; in assay [3], -4.05%; in assay [4], -1.6%; in assay [5], -4.3%; in assay [6] it was -0.9%.
With `CCN(CC)c1ccc2cc(C(=O)Nc3nc(C45CC6CC(CC(C6)C4)C5)cs3)c(=O)oc2c1`, the growth inhibition in assay [1] was -17.4%; in assay [2], -25.9%; in assay [3] it was -16.9%; in assay [4] it was -17.6%; in assay [5] it was -13.9%; in assay [6], -16.1%.
`Nc1cnc2c(c1)c(=O)nc1n2CCS1`: the growth inhibition in assay [1] is -0.45%; in assay [2] it was 9.65%; in assay [3], 6.6%; in assay [4] it was 5.3%; in assay [5] it was 0.5%; in assay [6] it was -27.1%.
On to `CCn1c2ccccc2c2ccc(N=Cc3ccc4ccccc4c3)cc21`, for which the growth inhibition in assay [1] is 5.65%; in assay [2], -2.3%; in assay [3] it was -7.3%; in assay [4], -14%; in assay [5] it was 14.3%; in assay [6], 1.3%.
With `O=C(NC1c2ccccc2Oc2ccccc21)OCCCCl`, the growth inhibition was -11.2% in assay [1]; -3.1% in assay [2]; 2.15% in assay [3]; -7.05% in assay [4]; 7.8% in assay [5]; -5.1% in assay [6].
Consider `CCC(C)CCOC(=O)c1ccc(N=Cc2ccc(C=Nc3ccc(C(=O)OCCC(C)CC)cc3)cc2)cc1` (stereo not given), for which the growth inhibition in assay [1] was -20.5%; in assay [2], 2.7%; in assay [3], 30%; in assay [4], 11.6%; in assay [5], 43.4%; in assay [6], 29.9%.
In the case of `Oc1[nH]c2ccccc2c1N=NC(=S)Nc1ccccc1Cl`, the growth inhibition in assay [1] was -8.2%; in assay [2], -2.3%; in assay [3] it was 46.5%; in assay [4], 36.2%; in assay [5], 21.8%; in assay [6], 26.2%.
Take `COc1ccccc1/C=C(\C)C(=O)O`: the growth inhibition in assay [1] is 10.8%; in assay [2], -15.3%; in assay [3], -6.2%; in assay [4] it was 0.05%; in assay [5], -11.3%; in assay [6], -16.1%.
For `CC1(C)C2CCC1(C)C(S)C2` (stereo not given), the growth inhibition in assay [1] is 7.5%; in assay [2] it was -1%; in assay [3], -2.75%; in assay [4] it was -57.1%; in assay [5] it was -2%; in assay [6], 11.9%.
As to `NS(=O)(=O)c1ccc(NC(=O)Nc2cccc(C(F)(F)F)c2)cc1`, the growth inhibition in assay [1] was 23.9%; in assay [2], 2.55%; in assay [3], 12.8%; in assay [4] it was 12.3%; in assay [5], 23.8%; in assay [6], 9.85%.
For the molecule `O=S1Nc2ccccc2[C@H]2[C@@H]1[C@H]1O[C@@H]2c2ccccc21` (stereo not given in full), the growth inhibition in assay [1] is -3.6%; in assay [2] it was -5.65%; in assay [3], -23.6%; in assay [4], -27.6%; in assay [5], -6.6%; in assay [6], -0.85%.
Consider `CN(C)C=N[C@@H](C(=O)O)c1ccccc1`, for which the growth inhibition in assay [1] is -8.85%; in assay [2], -19.1%; in assay [3], -11.4%; in assay [4] it was 8.8%; in assay [5], -4.95%; in assay [6], 9.8%.
Consider `CC(O)c1cc2c(s1)C(=O)c1scc(C(C)O)c1C2=O` (stereo not given), for which the growth inhibition is 89.8% (active) in assay [1]; 93.1% (active) in assay [2]; 92% (active) in assay [3]; 90.8% (active) in assay [4]; 91.4% (active) in assay [5]; 90.8% (active) in assay [6].
